What was measured:
Settings in all cases: Compound Concentration (nM):1000
NEK3 = system: NEK3
NEK4 = system: NEK4
NEK5 = system: NEK5
NEK6 = system: NEK6
NEK7 = system: NEK7
NEK9 = system: NEK9
NIK = system: T1, NIK
T1 construct: gene MAP3K14

NIM1 = system: T2, NIM1
T2 construct: gene MGC42105

NLK = system: NLK
OSR1 = system: T3, OSR1
T3 construct: gene OXSR1

PAK1 = system: PAK1
PAK2 = system: PAK2
PAK3 = system: PAK3
PAK4 = system: PAK4
PAK6 = system: PAK6
PAK7 = system: PAK7
PCTK1 = system: T4, PCTK1
T4 construct: gene CDK16

PCTK2 = system: T5, PCTK2
T5 construct: gene CDK17

PCTK3 = system: T6, PCTK3
T6 construct: gene CDK18

PDGFRA = system: PDGFRA
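Note: KINOMEscan scanMAX binding as percent activity remaining versus control; lower means stronger binding.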

SMILES | Percent Control (NEK3) | Percent Control (NEK4) | Percent Control (NEK5) | Percent Control (NEK6) | Percent Control (NEK7) | Percent Control (NEK9) | Percent Control (NIK) | Percent Control (NIM1) | Percent Control (NLK) | Percent Control (OSR1) | Percent Control (PAK1) | Percent Control (PAK2) | Percent Control (PAK3) | Percent Control (PAK4) | Percent Control (PAK6) | Percent Control (PAK7) | Percent Control (PCTK1) | Percent Control (PCTK2) | Percent Control (PCTK3) | Percent Control (PDGFRA)
COc1cc2ncnc(Nc3ccc4c(cnn4Cc4ccccc4)c3)c2cc1OC.Cl [GW282449A] | 100% | 100% | 100% | 100% | 96% | 100% | 100% | 100% | 100% | 100% | 100% | 100% | 30% | 100% | 100% | 100% | 100% | 100% | 100% | 83%
COc1cc2ncn(-c3cc(O[C@H](C)c4ccccc4Cl)c(C(N)=O)s3)c2cc1OC [GSK237701A] | 85% | 88% | 9.1% | 100% | 63% | 19% | 100% | 48% | 98% | 78% | 98% | 93% | 7.6% | 93% | 88% | 100% | 90% | 100% | 100% | 24%
CCS(=O)(=O)c1ccc(OC)c(Nc2ncc(-c3cccc(OC)c3)o2)c1 [GW580509X] | 100% | 100% | 100% | 100% | 100% | 100% | 92% | 100% | 100% | 100% | 100% | 100% | 100% | 100% | 96% | 100% | 100% | 100% | 100% | 69%
O=C1Nc2ccc(C(=O)c3ccco3)cc2C1=Cc1cc(Cl)c(O)c(Cl)c1 [GW406108X] | 100% | 83% | 100% | 94% | 100% | 100% | 100% | 93% | 100% | 100% | 100% | 80% | 100% | 100% | 80% | 100% | 100% | 100% | 91% | 79%
NS(=O)(=O)c1ccc(N/N=C2\C(=O)Nc3ccc(-c4cnco4)cc32)cc1 [GW276655] | 96% | 99% | 72% | 77% | 82% | 79% | 37% | 84% | 100% | 100% | 87% | 82% | 100% | 95% | 76% | 88% | 1.4% | 76% | 100% | 79%
COc1cc(/C=N/Nc2ncnc3[nH]ncc23)ccc1O [GW578748X] | 43% | 98% | 100% | 100% | 96% | 100% | 100% | 37% | 100% | 100% | 100% | 97% | 58% | 100% | 100% | 100% | 100% | 100% | 100% | 7.6%
COc1cccc(-n2ncc3c(N/N=C/c4ccncc4)ncnc32)c1 [GW784752X] | 86% | 100% | 100% | 100% | 92% | 90% | 100% | 86% | 91% | 99% | 100% | 100% | 100% | 100% | 96% | 100% | 25% | 70% | 100% | 36%
CC1=C(C(=O)Nc2ccc3[nH]ncc3c2)C(c2ccc3ccccc3c2)CC(=O)N1 (stereo not drawn) [GSK270822A] | 70% | 84% | 100% | 100% | 77% | 70% | 82% | 77% | 98% | 74% | 85% | 93% | 79% | 85% | 89% | 83% | 89% | 100% | 96% | 100%
CC(C)COC(=O)c1ccc2c(c1)/C(=C/Nc1ccc(S(N)(=O)=O)cc1)C(=O)N2 [GW416981X] | 95% | 90% | 100% | 100% | 100% | 83% | 95% | 86% | 100% | 100% | 100% | 100% | 100% | 100% | 100% | 97% | 0.6% | 16% | 60% | 55%
COC(=O)Nc1nc2ccc(Oc3ccc(NC(=O)Nc4cc(C(F)(F)F)ccc4F)cc3)cc2s1.Cl [GW693917A] | 87% | 83% | 76% | 100% | 100% | 50% | 80% | 79% | 95% | 100% | 100% | 100% | 43% | 100% | 82% | 91% | 74% | 72% | 78% | 11%
Nc1ncnc2occ(-c3ccc(NC(=O)Nc4cc(C(F)(F)F)ccc4F)cc3)c12 [GW770249X] | 98% | 71% | 82% | 100% | 100% | 38% | 100% | 100% | 100% | 100% | 100% | 100% | 31% | 100% | 100% | 100% | 82% | 29% | 31% | 1.4%
COc1cc(C)c(N(C)C(=O)CN(C)C)cc1Nc1nc(Nc2cccc(F)c2C(N)=O)c2cc[nH]c2n1 [GSK2219385] | 94% | 100% | 94% | 100% | 91% | 90% | 100% | 80% | 95% | 100% | 100% | 74% | 100% | 100% | 96% | 82% | 79% | 100% | 100% | 100%
CN(C)c1cc2c(Nc3ccc4c(cnn4Cc4ccccc4)c3)ncnc2cn1 [GW282974X] | 77% | 99% | 48% | 27% | 78% | 88% | 86% | 74% | 90% | 100% | 89% | 79% | 26% | 98% | 87% | 88% | 87% | 100% | 100% | 100%
Cl.O=C(Nc1ccc(Oc2ccc3[nH]c(NC(=O)c4ccccc4)nc3c2)cc1)Nc1cc(C(F)(F)F)ccc1F [GW709042A] | 98% | 83% | 95% | 92% | 100% | 20% | 100% | 88% | 95% | 100% | 93% | 90% | 5.9% | 100% | 96% | 100% | 100% | 100% | 96% | 35%
NS(=O)(=O)c1ccc(N/N=C2\C(=O)Nc3ccc(C(=O)NCCc4c[nH]cn4)cc32)cc1 [GW300660X] | 78% | 80% | 100% | 100% | 100% | 100% | 74% | 14% | 100% | 100% | 100% | 81% | 100% | 100% | 100% | 100% | 2.2% | 100% | 100% | 54%
C[C@@H](Oc1cc(-n2cnc3ccc(OC4CCN(C)CC4)cc32)sc1C(N)=O)c1ccccc1Cl [GSK579289A] | 92% | 79% | 63% | 100% | 69% | 19% | 82% | 51% | 100% | 100% | 100% | 84% | 0% | 100% | 75% | 74% | 94% | 94% | 86% | 54%
CN1CCN(C(=O)c2ccc(NC(=O)Nc3ccc(N(C)c4ccnc(Nc5ccc(CS(C)(=O)=O)cc5)n4)cc3)cc2)CC1.Cl [GW830263A] | 66% | 85% | 82% | 100% | 93% | 62% | 100% | 99% | 80% | 98% | 92% | 50% | 0% | 46% | 92% | 67% | 76% | 91% | 96% | 2%
COc1ccc2c(-c3ccnc(Nc4cccc(OC(F)(F)F)c4)n3)cnn2n1 [GW810372X] | 22% | 80% | 7.6% | 39% | 3.6% | 47% | 96% | 77% | 81% | 100% | 100% | 100% | 100% | 100% | 96% | 100% | 100% | 100% | 99% | 87%
CCc1ccc(Oc2nccc(-c3c(-c4ccc(F)cc4)ncn3C3CCNCC3)n2)cc1 [SB-242719] | 100% | 96% | 100% | 100% | 100% | 100% | 100% | 83% | 25% | 100% | 100% | 100% | 71% | 100% | 82% | 98% | 87% | 100% | 94% | 100%
CCn1c(-c2nonc2N)nc2c(C#CC(C)(C)O)nc(OCCNC)cc21.Cl [GSK949675] | 100% | 100% | 100% | 95% | 100% | 100% | 1.5% | 100% | 100% | 100% | 100% | 52% | 100% | 75% | 60% | 46% | 82% | 100% | 100% | 100%
CCS(=O)(=O)c1ccc(OC)c(Nc2ncc(-c3cccc(F)c3)o2)c1 [GW621970X] | 100% | 100% | 95% | 100% | 100% | 100% | 93% | 100% | 100% | 100% | 100% | 100% | 100% | 100% | 100% | 100% | 100% | 100% | 81% | 49%

Reference: article PMC7826789 (International Journal of Molecular Sciences, 2021)
